Source: PubChem BioAssay
VCAM1 TNFa inh = reduces TNF alpha induced VCAM1 expression in HUVEC | HUVEC TNFa-induced VCAM-1 immunofluorescence, high-content imaging | inhibition, % at 2 µM | 95,000 compounds, 0.48% hits;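 active = inhibition above the batch mean plus 3 SD, with images confirmed as a hit by eye, cut at about 37% in these data; inconclusive = inhibition above that limit but hit not confirmed in images; inactive = inhibition not above that limit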;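 also: 0% = TNF-stimulated DMSO wells and 100% = unstimulated control wells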
cytoskel mod = modifiers of cytoskeleton assembly. AID 836. 91,000 compounds, 0.18% hits. inhibition, % at 2 µM. HUVEC TNFa F-actin phalloidin imaging, high content;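 active = inhibition above the batch mean plus 3 SD and confirmed as a hit by visual image inspection, cut at about 30% in these data, passing the limit was not always enough; inconclusive = above the inhibition threshold but rejected on visual inspection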
TNFa cytotox = HUVEC cytotoxicity counter-screen, TNF alpha stimulated | 93,000 compounds, 0.17% hits | HUVEC TNFalpha-stimulated, Hoechst cell count, imaging | cell count reduction, % at 2 µM;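 active = cell count reduction exceeding the screen mean by over 5 SD, scaled to untreated wells per plate, cut at about 78% in these data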;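 also: cells counted after 24 h of TNF alpha exposure following the 1 h pretreatment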
E-sel TNF inh = blocks E-selectin expression induced by TNF alpha; HUVEC TNFa-induced E-selectin immunofluorescence, high content; inhibition, % at 2 µM; 120,000 compounds, 0.71% hits; AID 1246;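 active = inhibition above the batch mean plus 3 SD, and confirmed as a hit on visual image review, cut at about 43% in these data; inconclusive = passes the inhibition cutoff but fails visual image review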;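 also: 0% = TNF-stimulated DMSO wells and 100% = unstimulated control wells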
An asterisk follows results filed as active; ? = inconclusive; nt = not tested or not shown. Most compounds without a hit are left out; they make up all but 1.1% or so of the library.

SMILES	VCAM1 TNFa inh	cytoskel mod	TNFa cytotox	E-sel TNF inh
COc1ccc(Cl)c(NC(=O)Nc2c(C)n(-c3ccccc3)c(=O)n2C)c1	94*	-5	9	-32
CCc1n[nH]c(=S)n1/N=C/c1ccc2c(c1)OCO2	8	-8	-19	-29
O=S1(=O)CCN=C2SC3=C(CCCC3)N21	12	42	-24	30
Cc1ccc2nc(SCC(=O)Nc3cc(C(F)(F)F)ccc3N3CCOCC3)[nH]c2c1	91*	10	54	-23
CN(Cc1ccccc1)C(=S)NC(=O)C1CCCCC1	nt	nt	nt	93*
C=CCNC(=S)N/N=C(\C)c1ccccn1	30	nt	-58	-7
COC(=O)c1cc2sccc2n1CC(=O)N1CCCc2ccccc21	12	3	-11	nt
CCOC(=O)c1cc2c(ccn2C)n1CC(=O)N1CCC(Cc2ccccc2)CC1	nt	nt	nt	96*
Cc1c(Cl)cccc1N1C(=O)CC(N(O)c2ccccc2)C1=O (configuration not stated)	-19	-1	-14	100*
O=C(c1cccs1)N1CCn2c1nc1ccccc12	11	-6	-11	3
O=C(CC1c2ccccc2Oc2ccccc21)N1CCN(c2ccccn2)CC1	9	-12	-29	nt
COc1ccccc1N1CCN(S(=O)(=O)c2cc(C)sc2C)CC1	8	12	-18	-13
O=C(COc1ccc(Br)cc1)NCc1ccccn1	3	nt	-16	8
COCCNC(=O)c1c[nH]c2cc(OC)c(OC)cc2c1=O	-1	22	-22	3
CCCn1nnc(NC(=O)c2cccc(OCC(C)C)c2)n1	nt	nt	nt	93*
CCOc1ccc2oc(-c3ccccc3)c(C(=O)N3CCN(CCO)CC3)c2c1	-35	2	nt	-33
CCc1nc(SCC(=O)N2c3ccccc3CC2C)c2c(C)c(C)sc2n1 (configuration not stated)	0	4	-17	-1
Nn1c(SCC(=O)Nc2ccc3c(c2)OCCO3)nnc1C(F)(F)F	1	34*	-9	nt
CCn1cc(C(=O)O)c(=O)c2cc(F)c(N3CCN(C(=O)Nc4ccccc4)CC3)cc21	nt	nt	nt	-9
COC(=O)c1cc2oc(C)cc2n1CC(=O)N1CCCc2ccccc21	0	18	-23	71*
COc1ccc(C(C#N)N2CCCCCC2)cc1OC (configuration not stated)	-2	9	-19	17
COc1cc(/C=C/C(=O)N2CCN(CC(O)COc3ccccc3)CC2)cc(OC)c1OC (configuration not stated)	2	33	-23	66*
O=C(NNC(=O)c1ccc([N+](=O)[O-])o1)c1ccccc1	12	13	-26	-22
O=C(O)C1CCC(N2C(=O)C3CCCCC3C2=O)CC1 (configuration not stated)	78*	-49	57	-12
CCOC(=O)/C=C/S(=O)(=O)c1ccc(NC(C)=O)cc1	-20	9	18	76*
SMILES	VCAM1 TNFa inh	cytoskel mod	TNFa cytotox	E-sel TNF inh
COC(=O)c1cc(Br)c(=O)n(Cc2cccnc2)c1	9	-14	-8	-1
CN(C)CCNc1c2c(c(C#N)c3nc4ccccc4n13)CCCC2	10	-8	-34	9
CC1CN(C(=O)CN2C(=O)NC3(CCCCCC3)C2=O)CC(C)O1 (configuration not stated)	2	14	-10	4
C=CCOc1c2ccc(C(=O)NCc3ccc(OC)cc3)cc2nn1C	-10	-16	-25	13
CCCC1=C(C(=O)OCC)C(c2ccc(N(C)C)cc2)n2ncnc2N1 (configuration not stated)	2	-63	-10	-21
O=S(=O)(Nc1ccc(-n2cccc2)cc1)c1ccccc1	40*	-25	26	36
Cc1ccc(OCc2ccoc2C(=O)O)cc1C	97*	-7	-7	-23
CS(=O)(=O)C1=NSC2=NC(=O)/C(=C\c3cccn3-c3ccc(Cl)cc3)C(=N)N21	nt	nt	nt	100*
COc1cccc(/C=N/NC(=O)CSc2nnc(C)n2-c2ccccc2)c1O	6	-17	-8	-21
Cc1ccnc(N2C(=O)C3C4CC(C(Br)C4Br)C3C2=O)c1 (configuration not stated)	-2	16	1	54*
CC(C)(C)c1ccc(OCCCNCc2ccccc2)cc1	nt	nt	nt	95*
CCOC(=O)C(=O)Nc1cc(C)on1	nt	nt	nt	12
CCOc1ccc2ccccc2c1/C=N/n1cncn1	88*	-16	-29	7
Cc1csc(NC(=O)CSc2nnc(-c3ccc(S(=O)(=O)N4CCCC4)cc3)o2)n1	73*	-26	73	nt
Cc1ccc2c(c1)C(c1ccc(F)cc1)N(C(=O)c1cc3ccccc3oc1=O)CC(=O)N2 (configuration not stated)	nt	nt	nt	95*
CC1(C)CC(=O)c2cc(C(=O)NC3CCSC3=O)c(=O)n(-c3ccccc3)c2C1 (configuration not stated)	-6	46	-1	14
CCCn1c(SCC(=O)N2c3ccccc3Sc3ccccc32)nc2c1c(=O)n(C)c(=O)n2C	1	13	-6	65*
COc1ccc(CS(=O)(=O)/C(Cl)=C(/Cl)C(=O)Nc2ccc(OC)nc2)cc1	42*	5	14	95*
Cc1csc2ncc(C(=O)NC(C)c3ccccc3)c(=O)n12 (configuration not stated)	22	3	0	nt
C/C(Cl)=C\Cn1c(NCCCn2ccnc2)nc2c1c(=O)n(C)c(=O)n2C	88*	-35	89*	nt
CCCCCOc1ccccc1C(=O)NCCC(=O)O	12	-7	14	-12
CCCCSc1nc(C)cc(SCC(=O)N/N=C/c2cccc(OC)c2O)n1	44*	31	42	-17
CCc1nnc(NC(=O)CSc2ncc(-c3ccccc3)n2CC)s1	-3	-24	-48	-4
O=C(CNc1ccc(C(F)(F)F)cc1[N+](=O)[O-])OCC(=O)c1ccccc1	19	-5	-43	17
CCN(CC)CCCNC(=O)C1c2ccccc2C(=O)N(C)C1c1ccc(OC)cc1 (configuration not stated)	-2	-25	-5	nt
SMILES	VCAM1 TNFa inh	cytoskel mod	TNFa cytotox	E-sel TNF inh
O=C(O)C1CC=CCC1C(=O)N1CCCC1 (configuration not stated)	82*	14	96*	6
CCOC(=O)N1CCC(NC(=O)CN2C(=O)CSc3nc(C)cc(C)c32)CC1	-4	-1	-14	83*
Cc1ccc(NC(=O)c2oc3c(c2C)C(=O)CC(C)(C)C3)cc1	97*	-2	-3	-28
CCCCCn1c(CN2CCN(Cc3ccccc3)CC2)nc2c1c(=O)n(C)c(=O)n2C	12	-6	-20	100*
COc1ccccc1N(C)S(=O)(=O)c1ccc(C(=O)NCC(C)C)cc1	74*	-26	28	13
O=C(NCc1ccco1)c1cc(-c2ccc(Cl)cc2)on1	79*	-44	66	nt
CC(C)(C)SCCNC(=O)CN(c1ccc(F)c(Cl)c1)S(C)(=O)=O	6	9	9	34
